This is an account of results in PubChem BioAssay AID2242 (National Center for Advancing Translational Sciences (NCATS), 2010).

The whole screen tested about 200,000 compounds, of which about 720 (0.36%) were called active. Inconclusive results (about 8%) are left out. Calls come from the whole dose curve; as a rule, active = well fitted activation curve with a large enough effect; inconclusive = small, poorly fitted or top-dose-only effect, or effect the other way, or another doubt; inactive = flat fitted curve, though single readings scatter. The list shows a part of the results.
Potency is the fitted concentration of half-maximal effect.

In this assay the target is Lysosomal alpha-glucosidase (Homo sapiens) (UniProt P10253). In words: qHTS Assay for Activators of Human alpha-Glucosidase as a Potential Chaperone Treatment of Pompe Disease. Note: nearly all actives have a fitted effect of over 80% in size. The note with it: purified enzyme, 4-MU-alpha-glucoside fluorescence, 20 min; series mostly up to 76.9 µM. In short, it runs like this:
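Compounds titrated up to 77 uM against 4 nM enzyme and 400 uM methylumbelliferyl substrate at room temperature, 20 min, pH 5.0. Basic stop, then 4-methylumbelliferone fluorescence (365/440 nm) normalized to no-enzyme and enzyme controls; Hill-equation AC50.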
Turning to `COC(=O)C1=CN(C)C=C(C(=O)OC)C1c1ccccc1Cl`, the Potency is 31.6 µM (active).
For the molecule `CCOCCCn1c(=NC(C)=O)c(C(=O)OCC)cc2c(=O)n3ccccc3nc21`, the Potency was 39.8 µM (active).
As for `Cc1cc(C)c2c(n1)nn1c(NCCN3CCOCC3)cc(C)nc21`, the Potency is 28.2 µM (active).
With `COc1cc2c(cc1OC)C(C)N(C(=O)c1cc3c(s1)-c1ccccc1OC3)CC2` (stereo not given), the Potency was 39.8 µM (active).
The figure for `CC1CN(C(=O)c2cc3c(=O)n4ccccc4nc3s2)CC(C)O1` (stereo not given) is 35.5 µM (active).
The figure for `C=CCn1c(N)c(S(=O)(=O)c2cccs2)c2nc3ccccc3nc21` is 35.5 µM (active).
For the molecule `CN(C)Cc1c(O)c(Cl)cc2c3c(c(=O)oc12)CCCC3`, the Potency is 35.5 µM (active).
The figure for `CN(C)Cc1c(O)ccc2c3c(c(=O)oc12)CCCCC3` is 35.5 µM (active); for `COC(=O)Nc1nnc(/C=C/c2ccccc2)s1` it is 31.6 µM (active).
For `N#Cc1c(C(F)(F)F)cc(-c2cccc(Cl)c2)[nH]c1=O`, the Potency is 39.8 µM (active).
As for `CC(C)Cn1c(N)c(S(=O)(=O)c2cccs2)c2nc3ccccc3nc21`, the Potency is 25.1 µM (active).
In the case of `CC(=O)Oc1ccc2c(C)cc(=O)oc2c1`, the Potency is 35.5 µM (active).
Take `CC(=O)Nc1nc2n(n1)C(c1ccc(Cl)cc1)C=C(C)N2` (stereo not given): the Potency is 35.5 µM (active).
`COC(=O)c1ccccc1NC(=O)/C=C/c1cc(OC)c(OC)c(OC)c1`: the Potency is 35.5 µM (active).
With `C=CCSc1nnc(-c2cc3c(s2)-c2ccccc2CC3)o1`, the Potency is 25.1 µM (active).
Regarding `CC1CCN(c2oc(-c3cccc4ccccc34)nc2C#N)CC1`, the Potency was 25.1 µM (active).
`Fc1ccc(-n2c(-c3cccs3)nc3nc4ccccc4nc32)cc1`: the Potency is 3.55 µM (active).
With `CCCCn1c(NS(=O)(=O)c2ccccc2)c(S(=O)(=O)c2ccc(C)cc2)c2nc3ccccc3nc21`, the Potency is 35.5 µM (active).
With `CCOC(=O)c1cc2ccc(OC)cc2oc1=O`, the Potency is 31.6 µM (active).
The figure for `COC(=O)c1c(N)n(CCCN2CCOCC2)c2nc3ccccc3nc12` is 31.6 µM (active); for `CC(=O)Oc1ccc2c(C)cc(=O)[nH]c2c1` it is 20 µM (active); for `CCOc1ccccc1N=c1oc2cc(O)ccc2cc1C(=O)NCC1CCCO1` (stereo not given) it is 31.6 µM (active).
As for `COc1ccc(C2C3=C(CCCC3=O)Nc3nc(-c4cc(OC)c(OC)c(OC)c4)nn32)cc1OC` (stereo not given), the Potency is 35.5 µM (active).
For `CC12CCC(=O)N1c1c(sc3nc(N4CCOCC4)c4c(c13)CCCC4)C(=O)N2` (stereo not given), the Potency is 35.5 µM (active).
As to `CSc1nnc(-c2cccn(Cc3ccccc3)c2=O)o1`, the Potency was 35.5 µM (active).
The figure for `COC(=O)C1=CN(C2CC2)C=C(C(=O)OC)C1c1ccccc1OC` is 35.5 µM (active); for `CCNc1cc2oc(=O)c(CN3CCOCC3)c(C)c2cc1C` it is 31.6 µM (active); for `COCCNc1cc(C)nc2c3c(C)cc(C)nc3nn12` it is 35.5 µM (active).
The figure for `Nc1c(S(=O)(=O)c2cccs2)c2nc3ccccc3nc2n1CC1CCCO1` (stereo not given) is 31.6 µM (active).
The figure for `CCCc1cc(=O)n2c([nH]c3ccccc32)c1C#N` is 39.8 µM (active).
In the case of `CCCCN(CC)CCCNC(=O)c1cc2cc3ccc(OC)cc3nc2o1`, the Potency was 31.6 µM (active).
The figure for `Cc1ccc2cc3c(nc2c1)N(c1ccccc1)CC3` is 22.4 µM (active); for `COCCN1C=C(C(=O)OC)C(c2ccccc2C(F)(F)F)C(C(=O)OC)=C1` it is 35.5 µM (active); for `O=C(O)c1cc2c(s1)-c1ccccc1OC2` it is 31.6 µM (active).
As for `CNc1nc(-c2ccccc2)cc(C)c1S(C)(=O)=O`, the Potency is 28.2 µM (active).
In the case of `O=c1oc2c(CN3CCOCC3)c(O)c(Cl)cc2c2c1CCCC2`, the Potency was 31.6 µM (active).
The figure for `O=C(O)c1cc(-c2cccs2)nc2cc3c(cc12)OCCO3` is 25.1 µM (active); for `CCCCc1cc(=O)oc2c(CN(C)C)c(O)c(Cl)cc12` it is 35.5 µM (active).
The figure for `CCN1C=C(C(=O)OC)C(c2cccc(OC)c2OC)C(C(=O)OC)=C1` is 35.5 µM (active); for `COCCNc1cc(C)c(C#N)c2nc3ccccc3n12` it is 35.5 µM (active); for `O=C(NC1CC1)c1cc2c(s1)-c1ccccc1OC2` it is 35.5 µM (active).
The figure for `COP(=O)(OC)c1nc(-c2cccc3ccccc23)oc1NCc1ccccc1` is 35.5 µM (active); for `COC(=O)CNC(=O)COC(=O)c1cc(Cl)cc(Cl)c1N` it is 39.8 µM (active).
In the case of `CCN1c2ccccc2-c2nc3ccccc3n2C1c1ccco1` (stereo not given), the Potency is 35.5 µM (active).
`CC1(C)Cc2nc(N3CCCC3)c(C#N)cc2CO1`: the Potency was 35.5 µM (active).
As to `CC(=O)c1cc2cc(O)ccc2o1`, the Potency was 35.5 µM (active).
The figure for `Cc1cccc(-c2cc3nc(-c4ccccc4)cc(N4CCC5(CC4)OCCO5)n3n2)c1` is 35.5 µM (active).
The figure for `CCOC(=O)c1cc2c(=O)n3ccccc3nc2n(Cc2ccco2)c1=NC(=O)c1ccccc1OC` is 31.6 µM (active).
The figure for `CCN(CC)Cc1c(O)c(Cl)cc2c(C)c(C)c(=O)oc12` is 35.5 µM (active); for `CCOc1ccc(CN2CCN(Cc3[nH]c4ccc(OC)cc4c3C)CC2CCO)cc1` (stereo not given) it is “inactive”.
Consider `Cc1cc(NC(C)C)n2c(nc3ccccc32)c1C#N`, for which the Potency was 35.5 µM (active).
The figure for `Cc1c(CCC(=O)O)c(=O)n2c([nH]c3ccccc32)c1C#N` is 35.5 µM (active); for `COc1ccccc1-c1cc(C(F)(F)F)c(C#N)c(=O)[nH]1` it is 39.8 µM (active).
In the case of `CCc1cc(=O)oc2c(CN3CCN(C)CC3)c(O)c(Cl)cc12`, the Potency was 31.6 µM (active).
The figure for `CCC(=O)Nc1c(C#N)c2nc3ccccc3nc2n1-c1ccccc1C` is 39.8 µM (active); for `CCCCNC(=O)CCC(=O)Nc1ccc2nc(N3CCC(C)CC3)cc(C)c2c1` it is 39.8 µM (active); for `O=c1[nH]cnc2nc(-c3ccccc3)c(-c3ccccc3)nc12` it is 35.5 µM (active).
Consider `CC(NC(=O)CCSc1nc(-c2ccc3c(c2)OCO3)cc(C(F)(F)F)n1)c1ccccc1` (stereo not given), for which the Potency was 35.5 µM (active).
Turning to `N#C/C(=C(/O)CCCl)c1ccccn1`, the Potency is 39.8 µM (active).
Regarding `COc1cccc(C2C(C#N)=C(C)NC3=C2C(=O)CC(C)(C)C3)c1` (stereo not given), the Potency is 39.8 µM (active).
